According to PubChem BioAssay AID1159614 (National Center for Advancing Translational Sciences (NCATS), 2016):
Out of some 45,000 compounds screened, about 65 (0.1%) were called active. The sample holds actives, similar compounds and a random draw of the others, so the mix is not that of the screen. Calls come from the whole dose curve; as a rule, active = well fitted activation curve with a large enough effect; inconclusive = small, poorly fitted or top-dose-only effect; inactive = no such curve, though single readings can be large or run the other way.

Target: Galactocerebrosidase (Homo sapiens) (UniProt P54803)
Assay: A Novel Cell-Based Assay to Identify Small Molecules for B -Galactocerebrosidase; note: nearly all actives have a fitted effect of over 65% in size
Conditions: 145M-Twi-hGALC-G270D cells (Twitcher mouse brain line with human GALC G270D), HMU-beta-Gal fluorescence, 48 h; series mostly up to 57.5 µM
Source text: Lysosomal storage diseases (LSDs) are caused by genetic mutations in genes encoding proteins important for normal lysosomal function. Globoid cell leukodystrophy (GLD), mostly known as Krabbe disease, is a prototype of the neurological LSDs caused by deficiency of beta-galactocerebrosidase (GALC). In brain specimens of GLD patients, psychosine levels are substantially elevated. At elevated concentrations, psychosine becomes cytotoxic to neuronal cells, particularly to oligodendrocytes (OLG), neural cells responsible for myelin formation. Therefore, the biochemical disturbances in GLD are manifested by different degrees of brain demyelination resulting in a broad spectrum of neurological manifestations. Most of the FDA-approved therapies are based on enzyme replacement therapeutic (ERT) agents, which treat non-neurological symptoms of Gaucher disease, Fabry disease, few mucopolysaccharidoses and Pompe disease. Unfortunately, in GLD, a primarily neurological LSD, ERT agents, as large molecular weight molecules unable to cross the blood-brain barrier, which makes this an inefficacious therapeutic approach. In GLD, increasing the residual GALC activity just above the critical threshold (~10% of wild type enzymatic activity), the cytotoxic levels of psychosine will be reduced, avoiding the OLGs apoptosis and the subsequent demyelination process. This will translate in disease stabilization and amelioration of GLD patient symptoms.
A cell-based assay in 1,536-well plate format was developed to implement a quantitative high-throughput screening (qHTS) assay using GLD-disease relevant cells to identify small molecules that produce enhancements of the residual enzymatic activity levels of mutants GALC found and prevalent in GLD patients. Compounds that are active may therefore have some therapeutic application for GLD. After the treatment of live cells for a determined period, using a fluorescent GALC specific substrate, the mutant residual GALC activity is measured. This cell-based qTHS assay was used to screen part of the MLPCN library for small molecule able to increase the mutant GALC enzymatic activity. In this assay, increased fluorescent signal corresponds to enhanced levels of mutant GALC residual enzymatic activity. Activation is the desired outcome for this assay.
NIH Chemical Genomics Center [NCGC]
NIH Molecular Libraries Probe Centers Network [MLPCN]
Assay Submitter (PI): Gustavo Maegawa MD,PhD, University of Florida, Gainesville, FL
2)#Two cell lines were established for the assay: 145M-Twi-hGALC-G270D (brain-derived Twitcher cell line stably expressing human GALC-G270D) and 145M-Twi-hGALC-WT (same 145M-Twi stably expressing human GALC wild type). The Twitcher is the murine C57B/6 model for GLD with naturally occurring homozygous nonsense GALC mutation. The 145M-Twi cell line was established at Maegawa lab (Ribbens J et al 2014).
a.#Media: DMEM/F12 (1:1) with 10% fetal bovine-serum (FBS) with penicillin/streptomycin (PS-1X - 100 I.U./mL of penicillin+100 ug/mL of streptomycin).
b.#The 6-Hexadecanoylamino-4-methylumbelliferyl-b-D-galactoside (HMU-B-gal) substrate was prepared as per Wiederschain et al 1992. Using 20-mL borosilicate tubes, 2.20 mg of HMU-b-Gal was added in each tube to prepare substrate-film with a final air-nitrogen stream evaporation to remove all diluent solvents.
c.#The HMUb-Gal substrate buffer consists of 0.2 M Na2HPO4 (sodium phosphate dibasic)/ 0.1 M Citric Acid with the pH adjusted to 5.2 using HCl. Sodium Azide at 0.02% and Sodium Taurocholate (NaTC) at 1 mg/mL were added to this substrate buffer.
d.#The HMU-b-Gal stopping buffer consist of 0.5 M NaHCO3 (sodium bicarbonate) /0.5 M Na2CO3 (sodium carbonate). […] Triton X-100 at 0.25% was added.
4)#Preparation of HMU-b-Gal substrate tubes
Adding 18.6 mL of the HMUb-Gal substrate buffer to each 20-mL tube (2.20 mg of HMU-b-Gal) will reach a concentration of 0.2 mM. Vortex well the tube until the solution is fully homogenized (clear cloudy solution). […]

Chain of Galactocerebrosidase (Homo sapiens) (P54803 whole entry G286D): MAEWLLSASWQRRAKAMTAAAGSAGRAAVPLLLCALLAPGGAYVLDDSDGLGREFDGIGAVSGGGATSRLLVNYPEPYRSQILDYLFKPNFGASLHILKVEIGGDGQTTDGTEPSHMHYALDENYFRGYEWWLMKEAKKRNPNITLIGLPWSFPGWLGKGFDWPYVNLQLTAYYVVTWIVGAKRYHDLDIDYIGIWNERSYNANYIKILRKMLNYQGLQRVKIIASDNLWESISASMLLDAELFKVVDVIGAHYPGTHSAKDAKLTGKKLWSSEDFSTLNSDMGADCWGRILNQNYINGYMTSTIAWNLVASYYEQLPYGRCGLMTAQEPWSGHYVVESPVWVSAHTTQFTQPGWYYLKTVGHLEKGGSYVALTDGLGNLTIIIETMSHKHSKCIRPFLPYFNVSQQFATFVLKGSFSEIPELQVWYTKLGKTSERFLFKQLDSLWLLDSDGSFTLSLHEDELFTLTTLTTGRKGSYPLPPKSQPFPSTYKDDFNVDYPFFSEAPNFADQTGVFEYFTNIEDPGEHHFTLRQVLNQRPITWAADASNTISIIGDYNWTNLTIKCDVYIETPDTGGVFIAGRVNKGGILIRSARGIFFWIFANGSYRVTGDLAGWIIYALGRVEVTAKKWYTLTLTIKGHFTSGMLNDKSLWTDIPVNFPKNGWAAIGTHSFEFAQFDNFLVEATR

Potency, inactive:
Cc1cccc(CC(=O)N2CC(=O)Nc3ccc(F)cc3C2c2ccccc2)c1 (stereo not drawn)
Cc1cccc(NC(=O)c2nnn(CC(=O)Nc3ccc(C(C)C)cc3)c2N)c1C
Cc1cc(C)cc(OCC(=O)Nc2nc(-c3ccc(F)cc3)ns2)c1
Cc1cccc(NC(=O)Cn2c(C(F)(F)F)nc3ccccc32)c1C
COc1cccc(-c2cc(C(=O)Nc3ccc(C)cc3)[nH]n2)c1
CCc1cc2c(cc3c(=O)n(CC(=O)NCCc4ccc(OC)c(OC)c4)ncn32)s1
Cc1ccccc1OCC(=O)Nc1c(C(=O)Nc2ccccc2F)oc2ccccc12
CCOc1cc(C(=O)Nc2nnc3n2CCS3)cc(OCC)c1OCC
COc1cccc2c1cc1c(=O)n(CC(=O)N3CCN(c4cccc(Cl)c4)CC3)nc(C)n12
CCCn1c2ccccc2c2cnn(CC(=O)N(C)c3ccccc3CC)c(=O)c21
CCN(C(=O)c1sc2cc(OC)ccc2c1Cl)c1ccccc1
CCOC(=O)c1nnn(CC(=O)NC(=O)Nc2ccccc2F)c1C(=O)OCC
Cn1c(=O)c2c(nc(Oc3ccc(C#N)cc3)n2Cc2ccc(Cl)cc2Cl)n(C)c1=O
COc1cc(CN(CC2CCCO2)C(=O)c2ccccc2F)cc(OC)c1OC (stereo not drawn)
Cc1cccn2c(=O)c(C(=O)NC(C)c3ccccc3)cnc12 (stereo not drawn)
Cc1ccc(S(=O)(=O)NC2(C(F)(F)F)NC(=O)N(CCc3ccccc3)C2=O)cc1 (stereo not drawn)
COc1ccc(CC(=O)Nc2nnc3n2CCS3)cc1OC
COc1cccc(C2C(C(=O)Nc3ccc(C)cc3C)=C(C)Nc3c(C(=O)Nc4ccccc4)cnn32)c1 (stereo not drawn)
Cc1ccc(-c2nc3ccccn3c2Nc2c(C)cccc2C)o1
Brc1ccc2c(c1)NC(c1cccnc1)=NC(c1ccccc1)=N2
COC(=O)c1ccc(NC(=O)CCc2c(C)nc3c(c(C)nn3-c3ccc(C)cc3)c2C)cc1
O=C(Nc1ccccc1Cl)N1CCC(CN2CCCC2)CC1
COc1cc(Cl)c(NC(=O)C(NS(=O)(=O)c2cccs2)C(C)C)c(OC)c1 (stereo not drawn)
O=C(NC1CC(=O)N(c2ccc(F)cc2)C1)c1ccc(S(=O)(=O)N2CCCC2)cc1 (stereo not drawn)
CCc1cc2c(cc3c(=O)n(CC(=O)N4CCN(c5cc(Cl)ccc5C)CC4)nc(CC)n32)s1
Cc1cccc(Cn2c(SCc3ccc(C(=O)N4CCC(C)CC4)cc3)nc3ccncc32)c1
COc1ccc2cc(CNc3ccc(OC)c(OC)c3)c(=O)n(CC(=O)Nc3ccccc3F)c2c1
Cc1ccc(OCCn2c(CNc3ccccc3C)nc3ccccc32)cc1
Cc1nn(C)c2c1c(C(F)(F)F)cc(=O)n2C(C)C(=O)NCc1ccc(Cl)cc1 (stereo not drawn)
CCOCCCn1c(SCC(=O)Nc2ccc(CC)cc2)nc2ccccc2c1=O
C=Cc1ccc(Cn2c(C(=O)OC)cc3sc(C)cc32)cc1
COc1ccc(CCNC(=O)Cn2c(=O)n(-c3ccccc3)c(=O)c3c(C)c(C)sc32)cc1OC
O=C(NC1CCN(Cc2ccccc2)CC1)c1ccc(Cn2c(=O)c3ccccc3n(Cc3cccc(F)c3)c2=O)cc1
CC1CCCN(c2cc3c(cc2F)c(=O)c(S(=O)(=O)c2cccc(Cl)c2)cn3Cc2ccccc2)C1 (stereo not drawn)
Cc1nc(N2CCOCC2)c2c(C(=O)NCc3cccc(Cl)c3)c(C)oc2n1
O=C(Nc1ccc(S(=O)(=O)N2CCC(c3nc4ccccc4s3)CC2)cc1)c1ccccc1F
Cc1ccc(N(CC(=O)NCC(C)c2ccccc2)S(=O)(=O)N(C)C)cc1 (stereo not drawn)
COc1ccc(-n2ccn(CC(=O)Nc3ccc(C)c(C)c3)c(=O)c2=O)cc1OC
CCCc1nn2c(=O)cc(COC(=O)c3ccc(NC(=O)C(C)Oc4ccccc4)cc3)nc2s1 (stereo not drawn)
CCCSc1nc2sc3c(c2c(=O)n1-c1cccc(Br)c1)CC(C)(C)OC3
Cc1nn(C(C)C(=O)Nc2ccc(C(C)C)cc2)c(=O)c2c1sc1ccccc12 (stereo not drawn)
Cc1cc(C)c(NC(=O)CSc2nc3nccnc3c(=O)n2CCc2c[nH]c3ccccc23)c(C)c1
O=C(CSc1nc(Nc2ccc(F)c(F)c2)c2ccccc2n1)c1ccc(Cl)cc1
CCn1c2c(c(=O)n3ncc(C(=O)N4CCN(c5ccccc5)CC4)c13)CN(Cc1ccc(OC)cc1)CC2
CC(=O)Nc1c(C)nn(-c2ccccc2)c1N1CCC(C(=O)Nc2cc(Cl)ccc2C)CC1
Cc1cc(C)c(-c2n[nH]c3c2C(c2ccccc2F)N(CCO)C3=O)c(O)c1 (stereo not drawn)
Cc1ccc(C)c(CN2C(=O)c3ccccc3S(=O)c3ccc(C(=O)N4CCOCC4)cc32)c1 (stereo not drawn)
COc1ccc(CCNC(=O)c2cc3cccc4c3n2CC(C)S4)c(OC)c1OC (stereo not drawn)
Oc1ccc(-c2nc3ccc(Cl)cn3c2Nc2ccc3c(c2)OCO3)cc1
COc1ccc(S(=O)(=O)N2CCN(c3ccc(F)cc3)CC2)cc1-c1noc(C)n1
O=C(NCc1ccccc1Cl)C1CCN(c2ncnc3c2nc2n3CCCCC2)CC1
Cc1ccc(C)c(Oc2c(C(F)(F)F)oc3c(CN4CCN(C)CC4)c(O)ccc3c2=O)c1
CCc1cccc(C)c1NS(=O)(=O)c1c(C)nc2sccn2c1=O
CCOC(=O)c1c(-c2ccc(OC)cc2)oc2ccc(OCc3ccc(C(=O)OC)cc3)cc12
O=C(O)c1ccc2c(c1)N(Cc1ccc(F)cc1)C(=O)c1ccccc1S2=O (stereo not drawn)
CCNC(=O)c1cc2n(n1)CCCN(Cc1ccc(C)cc1)C2=O
COc1ccccc1CN1CCC(CNC(=O)c2cnn(-c3cccc(Cl)c3)c2C2CCN(C(=O)OC(C)(C)C)CC2)CC1
Cc1cc(NS(=O)(=O)c2ccc3oc(=O)c4ncn(C)c4c3c2)ccc1Br
Cc1cccc(OCCSc2nc3ccccc3n2CC(=O)N2CCCCC2)c1C
CN1C(=O)c2ccccc2Sc2ccc(NC(=O)Cc3ccc(Cl)cc3)cc21
CCc1ccc(NC(=O)CCS(=O)(=O)c2cc3c(cc2Cl)NC(=O)CO3)cc1
COc1cccc(CN2CCc3nc(SCC(=O)Nc4ccccc4)[nH]c(=O)c3C2)c1
Cc1ccccc1-c1nc(CS(=O)(=O)CC(=O)Nc2cc(Cl)cc(Cl)c2)c(C)o1
CCc1nnc(SCC(=O)Nc2cc(OC)ccc2OC)nc1CC
O=C(NCCCO)c1nn(-c2ccc(Cl)cc2)nc1CO
Cn1nnc2c(N3CCN(c4ccccc4)CC3)ncnc21
CN1CCN(C(CNC(=O)c2ccccc2F)c2ccc3c(c2)OCO3)CC1 (stereo not drawn)
COc1ccc(CNC(=O)c2ccc3c(O)c(S(=O)(=O)c4ccccc4)c(=O)[nH]c3c2)cc1
CCC(=O)Nc1cccc(C(=O)OCc2cc(=O)n3nc(CC)sc3n2)c1
Cc1cccc(OCCSc2nc3ccc(NC(=O)COc4ccccc4C)cc3s2)c1
Cc1cccc(CSc2nc3ccncc3n2CC(=O)N(C)C2CCCCC2)c1
Cc1ccccc1CSc1nc(-c2ccccc2)nc2c1Cc1c(CO)cnc(C)c1O2
O=C(Nc1nc2c(s1)CCCC2)c1ccccc1F
COc1ccc(CNC(=O)CSc2n[nH]c(-c3ccc(F)cc3)n2)cc1
COc1ccc(CNS(=O)(=O)c2ccc(-c3cnc(C4CC4)o3)cc2)cc1
CCc1nc2ccc(C(=O)N3CCN(c4cc(Cl)ccc4C)CC3)cc2nc1CC
Cc1ccc(NC(=O)c2ccc(CN3CC(=O)N4CCCCC4C3=O)cc2)c(Cl)c1 (stereo not drawn)
COc1cccc(NC(=O)Nc2ccc3c(c2)N(C)C(=O)c2ccccc2S3)c1
COc1ccccc1-c1nnc(SCC(N)=O)o1
Cc1cccc(C(=O)Nc2ccc(S(=O)(=O)N3CCCCC3c3cccnc3)cc2)c1 (stereo not drawn)
CCc1ccc(NC(=O)c2sc3nc4c(cc3c2N)CN(CC)CC4)cc1
Cc1ccccc1NC(=O)CN1C(=O)C(C)(C)c2ccccc21
Cc1ccc(C(=O)Nc2ccc(OCc3cc(=O)n4c5c(sc4n3)CCCC5)cc2)cc1
COc1ccc(NC(=O)CSc2nccn2Cc2ccc3c(c2)OCO3)cc1
CCOC(=O)c1c(S(=O)(=O)N2CCC(C(=O)NCc3ccccc3OC)CC2)c(C)n(C)c1C
O=C(Nc1ccccc1Br)c1cc(CN2CCCC2)on1
COc1ccc(S(=O)(=O)NCc2cccn2Cc2cccc(C)c2)cc1Cl
Cc1cccc(Cn2c(=O)n(CCC(=O)NCCc3ccc(Cl)cc3)c(=O)c3sccc32)c1
Cc1noc2ncnc(NCc3ccccc3Cl)c12
CCOc1ccc(CCNC(=O)CN(c2ccc(C)cc2)S(=O)(=O)N(C)C)cc1OCC
COc1ccc(C)cc1NC(=O)CCc1c(C)nn(-c2ccc(N3CCOCC3)nn2)c1C
CCc1ccc(N2C(=O)CN(S(=O)(=O)CC)CC2(C)C(=O)NC2CCCCC2)cc1 (stereo not drawn)
Cc1ccc(Cc2nc3ccccc3nc2SCC(=O)Nc2cccc(C(F)(F)F)c2)cc1
Cc1ccc(-n2c(SCC(=O)c3ccccc3)nc3c([nH]c4ccccc43)c2=O)cc1
CC(=O)OC1=C(C(C)=O)N(Cc2ccccc2)S(=O)(=O)c2ccccc21
Brc1cccc(-c2nnn3c2nc(NC2CCCCC2)c2ccccc23)c1
Cc1cccc(N2CCN(C(=O)CCSCc3ccccc3F)CC2)c1C
COc1ccc(-c2c(C)nn3c(N4CCC(C(=O)NCCC(C)C)CC4)cc(C)nc23)cc1OC
Cc1cccc(NC(=O)Cn2c(=O)n(CCC(C)C)c(=O)c3cccnc32)c1
O=[N+]([O-])c1cc(-c2nc(-c3ccccc3)no2)ccc1NCc1ccco1
Cc1cc(NC(=O)c2ccc(-c3ccc(Cl)cc3)o2)cc(-c2nc3ncccc3o2)c1O
CCN(CC)c1ccc(NC(=O)Cn2nc3c(cc2=O)CCCC3)c(C)c1
Oc1c(C(c2ccccc2Cl)N2CCOCC2)sc2nc(-c3ccco3)nn12 (stereo not drawn)
